Test results from PubChem BioAssay (NCI).
About 83,000 compounds went through this panel and 20% of them were active in at least one assay; those are over-represented in the sample as a whole.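 Cell lines were cultured in 96-well plates, exposed to a single compound concentration, and assessed for percent growth 48 hours later.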 Activity calls are given as the source filed them. The calls were made as follows: active = growth percent below 10; inactive = the rest.

Tests used:
Assay in all cases: NCI-60 one-dose screen, 48 h (100 = growth as untreated, 0 = no growth, -100 = all killed)
Settings in all cases: 10 µM unless noted
[1] = tested on: NCI-H226 lung
[2] = tested on: NCI-H322M lung
[3] = tested on: HOP-62 NSCLC
[4] = tested on: NCI-H460 lung
[5] = tested on: HOP-92 NSCLC
[6] = tested on: NCI-H522 lung
[7] = tested on: A549/ATCC NSCLC
[8] = tested on: 786-0 renal
[9] = tested on: COLO 205 colon

Measured: growth

COc1ccccc1NC(=O)N/C(N)=N/c1nc2ccccc2s1
inactive: [1] 63.4% | [2] 41.6% | [3] 32.7% | [4] 10.1% | [5] 62.1% | [7] 25.1% | [8] 40.2%
active: [6] 4.23% | [9] -3.41%

COc1cc(/C=N/n2c(CN3CCOCC3)nc3ccccc3c2=O)cc(OC)c1OC
inactive: [1] 115% | [2] 90% | [3] 96.4% | [4] 109% | [5] 106% | [6] 97.9% | [8] 100% | [9] 106%

COc1ccc2c(c1)O/C(=C/c1ccc(OCC(=O)c3ccccc3)cc1)C2=O
inactive: [1] 104% | [2] 97.2% | [3] 93.6% | [4] 118% | [5] 98.6% | [6] 94.5% | [7] 93.2% | [8] 101% | [9] 129%

COC(=O)[C@]12CC[C@@H](C)[C@H](C)[C@@H]1C1=CC[C@@H]3[C@@]4(C)C(C=O)=C[C@@](C)(CO)[C@@H]4[C@H](O)C[C@@]3(C)[C@]1(C)CC2
inactive: [2] 32.9% | [3] 11.9%
active: [1] 3.36% | [4] -35% | [5] -22.8% | [6] -37.5% | [7] -1.72% | [8] -30.4% | [9] -28%

Cn1c2c(c3ccc(Cl)c(Cl)c31)C(C#N)C1(CCNCC1)NC2=O (stereo not given)
inactive: [1] 44.1% | [2] 55.3% | [3] 23.8% | [4] 18.3% | [5] 21.9% | [6] 47.3% | [7] 31.2% | [8] 54.5%
active: [9] -76.6%

COc1ccc(Nc2nnc(SCc3ccccc3F)s2)cc1
inactive: [1] 87.2% | [2] 116% | [3] 103% | [4] 111% | [5] 88.6% | [6] 75.4% | [7] 102% | [8] 101% | [9] 114%

CC(C)C(NC(=O)C1(NC(=O)OCc2ccccc2)CCCC1)C(=O)O (stereo not given)
inactive: [1] 104% | [2] 106% | [3] 119% | [4] 100% | [5] 92% | [6] 88.9% | [7] 106% | [8] 104% | [9] 107%

Cc1ccc(CCC(=O)Nc2ncc(Cc3cc(Cl)ccc3Cl)s2)o1
inactive: [1] 45.5% | [2] 33.3% | [3] 35.6% | [5] 56.6% | [7] 23.1% | [8] 26.1%
active: [6] 3.08% | [9] 2.59%

C[n+]1cc2c3c(ccc2c2ccc4cc5c(cc4c21)OCO5)OCO3
active: [1] -87.7% | [2] -93.8% | [3] -83.8% | [4] -54.7% | [5] -80.6% | [6] -74.2% | [7] -86.2% | [8] -87.5% | [9] -84.5%

C[C@H]1[C@H]2[C@H]3CC[C@@H]4[C@@]5(C)C/C(=C/c6ccco6)C(=O)C(C)(C)[C@@H]5CC[C@@]4(C)[C@]3(C)CC[C@]23CO[C@]1(C)[C@@H](C(=O)/C=C\c1ccco1)C3
inactive: [1] 99.6% | [2] 98.4% | [3] 106% | [4] 107% | [5] 87.1% | [6] 85.7% | [8] 104%
active: [9] -6.84%

COC(=O)c1c2c(c(C)[n+]([O-])c1C)C(=O)C(NCc1ccc(F)c(Cl)c1)=CC2=O
active: [2] 3.24% | [4] 7.33% | [6] -26.6% | [7] 1.3% | [8] -93.5% | [9] -75.5%
inactive: [1] 84.3% | [3] 28.3% | [5] 19%

CN(Cc1cnc2nc(N)nc(N)c2n1)c1ccc(C(=O)N[C@@H](CCc2nn[nH]n2)c2nn[nH]n2)cc1
inactive: [1] 85.4% | [2] 66% | [3] 32.7% | [4] 19.4% | [5] 93.2% | [7] 22.9% | [8] 26.8% | [9] 49.3%

CCN1C(=O)N(CC)C2C1NN=c1s/c(=C\c3cccs3)c(=O)n12 (stereo not given)
active: [4] 8.1% | [6] -9.67% | [9] -6.95%
inactive: [1] 79% | [2] 42.7% | [3] 46.4% | [5] 64.1% | [7] 25.3% | [8] 28.5%

Cc1ccc(-n2nc3c(c(C#N)c2=O)CC(c2ccccc2Cl)C([N+](=O)[O-])=C3O)cc1 (stereo not given)
inactive: [1] 102% | [2] 101% | [3] 91% | [4] 99.3% | [5] 103% | [7] 95.4% | [8] 102% | [9] 108%

Cc1nn(-c2ccccc2)c(Oc2ccc(Cl)cc2)c1/C=N\N=c1/sc2ccccc2n1C
inactive: [1] 84.3% | [2] 83.8% | [3] 86.7% | [4] 85% | [5] 71.9% | [6] 68% | [7] 86.1% | [8] 96.3% | [9] 93%
